From PubChem BioAssay AID1259374 (The Scripps Research Institute Molecular Screening Center, 2018)
Screen size: about 650,000 compounds; about 5,900 (0.91%) were called active. Only a selection was taken, and actives are over-represented in it overall. Unmarked numbers belong to inactive results. Rule as the data show it: active = inhibition above about 50%; inactive = the rest.

Molecular target: Microphthalmia-associated transcription factor (Homo sapiens) (UniProt O75030)
Assay: MITF inhibitors, primary screen, biochemical, AlphaScreen, human (AID 1259374);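 also: 0% = vehicle wells with protein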
Settings: AlphaScreen MITF homodimerization, bead proximity signal; at 2.6 µM; stronger effect = higher value

Sequence of Microphthalmia-associated transcription factor (Homo sapiens) (O75030 whole entry, looked up): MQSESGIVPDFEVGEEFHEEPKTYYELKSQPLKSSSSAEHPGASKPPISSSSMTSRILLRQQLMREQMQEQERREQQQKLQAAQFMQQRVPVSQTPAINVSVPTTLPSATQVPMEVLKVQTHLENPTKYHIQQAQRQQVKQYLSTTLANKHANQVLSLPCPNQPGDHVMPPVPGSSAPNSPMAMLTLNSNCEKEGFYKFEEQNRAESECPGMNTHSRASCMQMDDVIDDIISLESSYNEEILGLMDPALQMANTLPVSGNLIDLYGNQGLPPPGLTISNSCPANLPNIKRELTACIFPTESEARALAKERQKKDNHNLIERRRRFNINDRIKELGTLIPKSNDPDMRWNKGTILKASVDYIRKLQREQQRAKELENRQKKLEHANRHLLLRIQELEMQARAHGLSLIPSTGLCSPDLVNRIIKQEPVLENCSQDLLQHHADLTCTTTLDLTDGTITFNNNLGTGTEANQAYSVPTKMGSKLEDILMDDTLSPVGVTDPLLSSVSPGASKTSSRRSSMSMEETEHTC

SMILES	inhibition
COc1ccc(C(=O)N2CCN(Cc3ccccc3C(F)(F)F)CC2)cc1OC	83.3% (active)
COc1ccc(OC)c(CN2CCC3(CCC(CNC(C)=O)O3)CC2)c1 (centres undefined)	-3.91%
COc1cccc(N2CCN(Cc3cccs3)CC2)c1	42.8%
COc1cccc(-c2ncnn2-c2sc3c(c2C#N)CCCCC3)c1	63.4% (active)
Cc1c(C(=O)c2ccccc2)oc2ccc(NC(=O)C(C)C)cc12	-6.05%
c1ccc(CCNc2nccc(Nc3ccncn3)n2)cc1	-8.19%
CNc1ccccc1C(=O)OCc1ccc([N+](=O)[O-])cc1Cl	12.5%
NS(=O)(=O)c1ccc(NSc2ccccc2[N+](=O)[O-])cc1	13.8%
Cc1ccnc(NC(c2ccccc2Cl)c2ccc3cccnc3c2O)c1 (centres undefined)	22.3%
CCOC(=O)C(NC(=O)c1ccc(N2CC3CC(C2)c2cccc(=O)n2C3)c(NC(=O)c2cc(OC)cc(OC)c2)c1)C(=O)OCC (centres undefined)	-6.03%
CCN1CCN(CCOCCOc2ccc([N+](=O)[O-])cc2)CC1	72% (active)
Cc1cnc(NCc2ccc3c(c2)OCO3)nc1Nc1ccccc1	69.7% (active)
COc1ccc(CN2CCN(S(=O)(=O)c3cc(Br)c(Br)s3)CC2)c(OC)c1OC	19.2%
Cc1cccc(N2C(=O)NC(=O)/C(=C\c3ccc(C)o3)C2=O)c1	2.19%
CC(NC(=O)CN(C)S(=O)(=O)c1cccs1)c1ccccc1 (centres undefined)	-11.7%
O=C(CN(Cc1cccs1)C(=O)c1nsc(Cl)c1Cl)NC1CCCC1	11.8%
Cc1ccc(CNC(=O)Cn2ncc3c2-c2ccccc2OC3)cc1	4.23%
COc1ccccc1CN1CCN(S(=O)(=O)c2ccc([N+](=O)[O-])cc2)CC1	39.9%
CCC(C)C(=O)NCc1nnc2n1CCN(Cc1cccnc1)CC2 (centres undefined)	0.14%
CNC(=O)c1ccccc1Nc1cc(Nc2ccc(N3CCOCC3)cc2OC)ncc1F	4.9%
CCOC(=O)c1c(NC(=O)c2ccc(OC)cc2OC)sc(C(C)=O)c1C	7.53%
O=C(Oc1ccc2sc(=O)oc2c1)c1cccc(C(F)(F)F)c1	-7.72%
CN1CCN(Cc2c(O)ccc3c2O/C(=C\c2ccccc2Cl)C3=O)CC1	2.25%
O=C(O)c1ccc(/C=N/Nc2ccc3ccccc3n2)cc1	10.5%

SMILES	inhibition
COc1ccc(CN2CCN(Cc3ccccc3C(F)(F)F)CC2)cc1OC	75.6% (active)
O=C1c2ccccc2C(O)N1Cc1ccccc1Cl (centres undefined)	79.6% (active)
Cc1cccc(N2CC(O)=C(c3nc4ccccc4c(=O)[nH]3)C2=N)c1C	-2.19%
c1ccc2c(-c3nc(Nc4ccc(N5CCOCC5)cc4)c4ncn(C5CCCCC5)c4n3)csc2c1	1.65%
O=C(c1cccc(Cl)c1)N1CCN(Cc2cccnc2)CC1	59.4% (active)
CCC(C(=O)N1CCN(C(=O)C(CC)c2ccccc2)CC1)c1ccccc1 (centres undefined)	6.26%
Cc1[nH]c(=O)[nH]c(=O)c1S(=O)(=O)N1CCC(Cc2ccccc2)CC1	-4.65%
CCN(C(=O)c1ccc([N+](=O)[O-])cc1)c1ccccc1	1.44%
CC(C)N(CCNc1nc(N2CCCC2CO)nc2nc[nH]c12)C(C)C (centres undefined)	5.38%
NC(=O)c1ccc(N=Cc2cccc(O)c2O)cc1	25.2%
CC(=O)c1ccc(N2CN=C3SCC(=O)N3C2)cc1	9.73%
N=C1/C(=C\c2ccc([N+](=O)[O-])o2)C(=O)N=C2SC(N3CCOCC3)=NN12	74.2% (active)
Cc1c(C(C)NC(=O)c2csc(C(C)C)n2)cnn1-c1ccccn1 (centres undefined)	1.61%
O=C(Nc1ccc(F)cc1F)c1cc([N+](=O)[O-])ccc1Cl	-3.07%
COc1ccccc1NC(=O)CN1C(=O)C2CC=C(Cl)CC2C1=O (centres undefined)	2.72%
COc1ccccc1NC(=O)Cn1cnc2sc(C(=O)O)c(C)c2c1=O	-5%
Cc1cc2c(cc3c(=O)n(CC(=O)N4CCCCCC4)nc(C)n32)s1	19.7%
COc1ccc(C(=O)N2CCN(Cc3cc(OC)c(OC)cc3OC)CC2)cc1	-7.92%
COc1ccc(S(=O)(=O)N2CCN(Cc3ccccc3Cl)CC2)cc1	8.12%
CC1CCCCC1NC(=O)CSc1nnc(-c2ccncc2)n1CCCN(C)C (centres undefined)	85.7% (active)
CCCS(=O)(=O)N1CCC(O)(c2cccnc2)CC1	13.4%
Cc1nccn1CC(O)COc1ccc(Br)cc1 (centres undefined)	4.86%
CN1CC(CO)O/C1=C(C#N)\C=C1\Nc2ccccc2C1=O (centres undefined)	21.7%
CCCS(=O)(=O)N1CCN=C1SCc1cccc(Cl)c1	18.8%

SMILES	inhibition
O=C(Nc1ccc2c(c1)OCO2)C(c1ccccc1)N1CCC(Cc2ccccc2)CC1 (centres undefined)	-8.34%
COc1cc(CN2CCN(C(=O)C(c3ccccc3)c3ccccc3)CC2)cc(OC)c1OC	53.1% (active)
CSc1ncc(/C=C2/C(=O)NC(=O)N(c3ccccc3)C2=O)cn1	0.31%
COc1cc(CN2CCCN(C)CC2)c([N+](=O)[O-])cc1OC	14.7%
COc1ccc(OCCn2ccnc2C)cc1	57.2% (active)
Cc1cc(NC(=O)c2ccc(N(C)C)cc2)no1	7.76%
CCc1ccc(OCCCCn2ccnc2)cc1	62.2% (active)
CCCS(=O)(=O)N1CCN(Cc2ccccc2Br)CC1	58.2% (active)
COCCOC(=O)c1sc(=S)n(CCOC)c1N	-3.44%
CCN(CC(=O)NCc1ccc(Cl)cc1)Cn1nnc2ccccc21	85.1% (active)
CCC(C)NCCOCCOc1c(OC)cccc1OC (centres undefined)	17.3%
CCCCCCOC(=O)c1cc(C(=O)OCCCCCC)c(C)nc1C	55.6% (active)
COc1ccc(S(=O)(=O)/N=C2/C=C(Nc3ccc(O)cc3)C(=O)c3ccccc32)cc1	20%
CCOc1ccccc1N1CCN(S(=O)(=O)c2ccc([N+](=O)[O-])cc2)CC1	6.79%
Cc1nc2ccccc2n1CCc1noc(COc2ccccc2)n1	9.51%
CCN(CC)S(=O)(=O)c1ccc(C(=O)NCCO)cc1	-0.2%
Clc1ccccc1/C=N/Nc1nccnc1Cl	-4.68%
COc1ccc(C(=O)NC(NC(=O)c2ccc(OC)cc2)c2cccc(OC)c2)cc1	9.45%
O=c1c2ccccc2[nH]c(=S)n1NS(=O)(=O)c1ccccc1	0.19%
CCCCC(=O)Nc1nc(-c2ccc(I)cc2)cs1	-1.42%
CCCCC(=O)N1CCN(c2ccccc2OCC)CC1	-2.97%
COC(=O)c1sc2nc(C)[nH]c(=O)c2c1C	-2%
Cc1cc(OCC(O)CNCC(C)O)c(C(C)C)cc1Cl (centres undefined)	0.85%
COc1ccccc1CN1CCN(c2ccccn2)CC1	45.1%

SMILES	inhibition
COc1cc(CN(CCCN(C)C)CCCN(C)C)cc(OC)c1	45.5%
C=CCN(CC=C)CCCOc1ccc([N+](=O)[O-])c(C)c1	22.8%
CCCC(C)C(=O)Nc1nc2c(s1)C(=O)CC(C)(C)C2 (centres undefined)	6.86%
COc1ccc(S(=O)(=O)NCc2ccccc2OC)cc1Br	9.71%
Cc1nc2c(ccc3nc(NC(=O)c4ccc([N+](=O)[O-])o4)sc32)s1	-9.59%
COc1cccc(CN2CCN(CCOCCO)CC2)c1OC	-6.67%
COc1cccc(CN2CCN(CCCc3ccccc3)CC2CCO)c1 (centres undefined)	69% (active)
CCN(CC)C(=O)C1CCCN(Cc2cccc(Cl)c2)C1 (centres undefined)	55.2% (active)
CCCC(=O)NC(c1ccccc1OC)c1cc([N+](=O)[O-])c2cccnc2c1O (centres undefined)	56.2% (active)
COc1ccc(NC(=O)NN2CCN(C)CC2)c(OC)c1	-3.56%
c1ccc(CCCNc2nccc(Nc3ccncn3)n2)cc1	10.6%
COc1ccccc1NC1=C/C(=N/S(=O)(=O)c2ccc(F)cc2)c2ccccc2C1=O	67.4% (active)
COCC(=O)Nc1ccc2nc(C)n(-c3ccc(F)cc3)c(=O)c2c1	-0.07%
COc1cc(-c2cn[nH]c2)ccc1C(=O)NCC(C)c1cccs1 (centres undefined)	0.52%
COc1cccc(/C=N/NC(=O)COc2cccc(Cl)c2)c1	1.05%
COc1ccc(CN[C@H]2C[C@H]3C(=O)N[C@@H](C(C)C)C(=O)N3C2)cc1	16%
COCCn1nnnc1C(C)N(CCCO)Cc1cc2cc(C)ccc2[nH]c1=O (centres undefined)	-3.49%
CCc1ccc(NC(=O)Nc2ccccc2)cc1	7.42%
COc1ccccc1N1CCN(S(=O)(=O)c2ccccc2[N+](=O)[O-])CC1	-2.42%
c1ccc(CN2CCC(N=C3NN=C(c4ccc5c(c4)OCCO5)CS3)CC2)cc1	-10.7%
COc1ccc(COCC(O)CNCC(C)(C)CN(C)C)cc1OC (centres undefined)	69.4% (active)
COC(=O)c1cccc(NC(=O)c2ccccc2NS(=O)(=O)c2ccc(C)cc2)c1C	-6.07%
